Ten compounds from PubChem BioAssay (NCATS) can be followed below.

The target in experiment [1] is Peroxisome proliferator-activated receptor delta (Homo sapiens) (UniProt Q03181). The experiment can be described thus: qHTS assay for small molecule agonists of peroxisome proliferator-activated receptor delta signaling (AID 588534; calls by dose curve;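 further: 0% = DMSO basal wells and 100% = positive control agonist at 10 µM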). Summed up:
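Agonist-mode beta-lactamase reporter readout (CCF4 dye, 2 h at RT) after 18 h at 37 °C exposure to a titration; Hill-equation fitting gave EC50 and maximal response.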
For orientation: In qHTS, concentration-response curves come from the screen itself.

For experiment [2], the target named is Cytochrome P450 3A4 (Homo sapiens) (UniProt P08684). The experiment can be described thus: qHTS Assay for Inhibitors and Substrates of Cytochrome P450 3A4 (AID 884). Further: potency means the concentration at half of the fitted maximal effect; nearly all actives have a fitted effect of over 50% in size. Summed up: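 Luminescent readout of luciferin produced by CYP3A4 (20 nM) dealkylation of Luciferin-PPXE, 25 uM (its KM). NADPH-driven reaction ran 60 min at RT after 10 min compound preincubation; data scaled to 57 uM ketoconazole as 100% inhibition.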

For experiment [3] the target is unchanged. The experiment can be described thus: qHTS Assay for Activators of Cytochrome P450 3A4 (AID 885). Further: nearly all actives have a fitted effect of over 65% in size. Put shortly: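 Using 20nM recombinant human CYP3A4 in potassium phosphate (200mM), substrate Luciferin-PPXE at 25uM, luminescent luciferin detection followed a 60-min RT NADPH reaction; data scaled to 57 uM ketoconazole.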
For experiment [4], the target named is Nuclear receptor ROR-gamma (Homo sapiens) (UniProt P51449). The experiment can be described thus: qHTS assay for small molecule antagonists of the retinoid-related orphan receptor gamma (ROR-gamma) signaling pathway (AID 651802).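 Further: CHO cells with doxycycline-induced ROR-gamma expression; luciferase reporter luminescence driven by ROR response element; series mostly up to about 92 µM; on the % scale 0 is the no-effect control and ±100 the full control effect; nearly all actives have a fitted effect of over 60% in size.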 Put shortly: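 Luminescence (One-Glo, 30 min RT) measured 16 h after compound addition and doxycycline induction at 37C. Reporter: RORE-luciferase under TET-inducible ROR-gamma in CHO cells.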

For experiment [5], the target named is Peroxisome proliferator-activated receptor gamma (Homo sapiens) (UniProt P37231). The experiment can be described thus: qHTS assay for small molecule antagonists of peroxisome proliferator-activated receptor gamma signaling (AID 588537; active means well fitted inhibition curve with a large enough effect in the signal ratio, with a control signal flat, not every such curve was filed as active; the % refers to the signal ratio;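 further: reporter cells co-stimulated with 50 nM rosiglitazone agonist during compound treatment; % of control where 0% means no effect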). Summed up:
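Compounds are tested as concentration series for inhibition of rosiglitazone-driven (50 nM) reporter expression in GeneBLAzer PPAR-gamma-UAS-bla HEK293 cells. After 16 h at 37 C, CCF4 substrate is added for 2 h at room temperature and blue/green fluorescence is measured.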

Experiment [6] can be described thus: qHTS assay for small molecule disruptors of the mitochondrial membrane potential - 1 hr assay (AID 651754; calls by dose curve; further: potency means the concentration at half of the fitted maximal effect; nearly all actives have a fitted effect of over 35% in size). Put shortly:
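Mitochondrial potential in living HepG2 cells after 1 hr compound treatment at 37C was read with Mito-MPS dye added for a further 30 min. Red aggregate and green monomer fluorescence were measured; loss of potential leaves dye as cytoplasmic monomers.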

A short description of experiment [7]: qHTS assay for small molecule disruptors of the mitochondrial membrane potential - 5 hr assay (AID 651755; calls by dose curve; further: potency means the concentration at half of the fitted maximal effect; nearly all actives have a fitted effect of over 40% in size). Put shortly: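 Seed HepG2 overnight, add compound, incubate 5 hr at 37C and 5% CO2, stain 30 min with Mito-MPS, then measure monomer (490/535 nm) and aggregate (540/590 nm) fluorescence.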
Experiment [8] has as its target Voltage-gated inwardly rectifying potassium channel KCNH2 (Homo sapiens) (UniProt Q12809). Nature of the experiment: qHTS Assay for Small Molecule Inhibitors of the Human hERG Channel Activity (AID 588834).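 Further: top concentration of the series differs between compounds; on the % scale 0 is the no-effect control and ±100 the full control effect; lower thallium flux fluorescence means stronger hERG block; nearly all actives have a fitted effect of over 50% in size.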 Summed up: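 In hERG-transduced U2OS cells, dye-loaded for 1 hr at room temperature in dark, test compounds incubated 10 min at 37 °C before thallium stimulation. AC50 values derived by Hill modelling of concentration-response.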

Experiment [9] deals with Luciferin 4-monooxygenase (Photinus pyralis) (UniProt P08659). The experiment can be described thus: Biochemical firefly luciferase enzyme assay for NPC (AID 624030). Further: potency means the concentration at half of the fitted maximal effect; nearly all actives have a fitted effect of over 70% in size. Put shortly:
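Counter-screen for direct inhibition of the luciferase enzyme by approved-drug library compounds, run at 10 nM enzyme in 50 mM Tris acetate (final). Luminescence was read within 5 min of enzyme-buffer addition and normalized to PTC124 versus DMSO (0%).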

The nature of experiment [10]: S16 Schwann cell PMP22 intronic element firefly luciferase assay (AID 624032).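 Further: series mostly up to about 58 µM; plate controls were DMSO for no effect and PTC124 positive control mean for full effect; nearly all actives have a fitted effect of over 30% in size.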 Put shortly:
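Rat S16 Schwann cells stably carrying a PMP22 intronic element-driven Fluc reporter were seeded overnight, then exposed to compounds for 24 h at 37 °C. Luminescence was normalized to PTC124 (positive control) and DMSO (0% activity).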

Experiment [11] can be described thus: qHTS assay for small molecule agonists of the antioxidant response element (ARE) signaling pathway (AID 651741; active means well fitted activation curve with a large enough effect in the signal ratio; the % refers to the signal ratio; further: potency means the concentration at half of the fitted maximal effect). Summed up:
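Reporter: beta-lactamase under ARE, stably in HepG2. Exposure: 16 h, 37 C, compounds delivered in DMSO by pin tool after 5 h cell preincubation. Readout: FRET substrate fluorescence after 2 h at RT.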

Experiment [12] in a line: qHTS assay for small molecule antagonists of peroxisome proliferator-activated receptor delta signaling (AID 588535; active means well fitted inhibition curve with a large enough effect in the signal ratio, with a control signal flat, not every such curve was filed as active; the % refers to the signal ratio;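 on max response: cells co-treated with a PPAR-delta agonist as stimulator during compound exposure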). The conditions noted are these: HEK293T PPARd-UAS-bla, beta-lactamase FRET ratio, 18 h; 460 nm channel. Put shortly: (§1)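 Inhibition of PPAR-delta response element-driven beta-lactamase expression is measured in HEK293T cells exposed to a compound titration series for 18 hrs at 37 C. Half-maximal inhibition comes from Hill equation fitting.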

Experiment [13] deals with Peroxisome proliferator-activated receptor delta (Homo sapiens) (UniProt Q03181). Described as above. Summed up: as §1
The target in experiment [14] is Peroxisome proliferator-activated receptor gamma (Homo sapiens) (UniProt P37231). The experiment can be described thus: qHTS assay for small molecule agonists of peroxisome proliferator-activated receptor gamma signaling (AID 588536; active means well fitted curve in the direction sought with a large enough effect in the signal ratio, with a control signal flat, not every such curve was filed as active; the % refers to the signal ratio). Summed up: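 Using GeneBLAzer HEK293 cells, response was quantified by CCF4 fluorescence and normalized between basal DMSO (0%) and rosiglitazone 2 uM (100%); curves yielded half-maximal stimulation concentration and efficacy.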

Experiment [15] concerns the target Thyroid hormone receptor beta (Homo sapiens) (UniProt P10828). The experiment can be described thus: qHTS assay for small molecule agonists of thyroid hormone receptor beta signaling (AID 588545; calls by dose curve;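 further: 0% = DMSO only and 100% = 10 nM T3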). Summed up: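 TR-UAS-bla-GripTite HEK 293 cells in medium with 2% charcoal/dextran FBS, 0.1 mM NEAA and 1 mM sodium pyruvate were treated with titrated compounds for 18 hrs at 37 C. Beta-lactamase reporter was read with CCF4 dye (ex 405, em 460/530 nm); EC50 from Hill fits.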

Experiment [16] is described as follows: qHTS assay for small molecule activators of the p53 signaling pathway (AID 651743; active means well fitted activation curve with a large enough effect in the signal ratio, not every such curve was filed as active; the % refers to the signal ratio; further: series mostly up to about 92 µM; % of control where 0% means no effect). The conditions noted are these: HCT-116 p53RE-bla, beta-lactamase FRET ratio, 16 h; activation: stronger effect = higher value. Put shortly: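 Agonist-mode quantitative HTS in HCT-116 cells carrying a p53-response-element beta-lactamase reporter; 16 h compound treatment at 37 C, then FRET substrate loading for 2 h at room temperature and fluorescence read.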

Experiment [17] can be described thus: qHTS assay for environmental chemicals that activate the Aryl hydrocarbon Receptor (AhR) signaling pathway (AID 651777). Further: % of control where 0% means no effect; nearly all actives have a fitted effect of over 15% in size. Conditions: 1A2-DRE human hepatoma cells, luciferase, 24 h; activation: stronger effect = higher value. Summed up: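 AhR activation is scored as a rise in luciferase from a stable DRE–CYP1A2 promoter construct in human hepatoma cells. Treatment lasts 24 hr at 37 C; detection uses One-Glo after 30 min at room temperature.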

Experiment [18] addresses Peroxisome proliferator-activated receptor alpha (Homo sapiens) (UniProt Q07869). The experiment can be described thus: qHTS assay for small molecule agonists of the peroxisome proliferator-activated receptor alpha (PPARalpha) signaling pathway (AID 651778). Further: % of control where 0% means no effect. Conditions: PathHunter PPARalpha complementation, chemiluminescence, 6 h; max response: stronger effect = higher value. Summed up: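 Cells plated at 2,000/well and held overnight at 37 C, 5% CO2, then compound added by pin tool for 6 hr; after PathHunter detection reagent and 60 min at room temperature, chemiluminescence from enzyme complementation was read.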

Experiment [19] in a line: qHTS assay for small molecule agonists of the antioxidant response element (ARE) signaling pathway measured by Nrf2-dependant transcriptional activity (AID 720636; active means well fitted curve in the direction sought with a large enough effect in the repeat runs; an effect the other way counts as inactive or inconclusive;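 further: HepG2 cells with an ARE-driven luciferase reporter; % of control where 0% means no effect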). Put shortly: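 First, ARE-luc HepG2 cells attached for 6 hr at 37 C in 1% dialyzed FBS medium. Next, compound or DMSO was added and incubated 16 hr. Finally, ONE-Glo reagent was added and luminescence measured after 30 min.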

A short description of experiment [20]: qHTS assay for small molecule agonists of the antioxidant response element (ARE) signaling pathway measured by Nrf2-dependant transcriptional activity - cell viability counter screen (AID 720653; active means well fitted curve in the direction sought with a large enough effect in the repeat runs; an effect the other way counts as inactive or inconclusive; further: on the % scale 0 is the no-effect control and ±100 the full control effect). The conditions noted are these: ARE-bla HepG2 viability, CellTiter-Glo ATP luminescence, 16 h; max response: stronger effect = lower value. Summed up:
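ARE-bla HepG2 cells (2,000/well) rested 5 hrs at 37C/5% CO2, then exposed to compounds in DMSO for 16 hrs. Viability was read in the same wells as intracellular ATP by luminescence, 30 min at room temperature after reagent addition.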

Experiment [21] is described as follows: qHTS assay for cell viability of HEK293 cells (AID 743288). Further: on the % scale 0 is the no-effect control and ±100 the full control effect; nearly all actives have a fitted effect of over 50% in size. Conditions: ATP luminescence (CellTiter-Glo), 18 h; max response: stronger effect = lower value. Put shortly: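 After 18 h compound exposure at 37 C, parental HEK293 cells (2,000/well) are lysed with CellTiter-Glo and luminescence is read following 30 min at room temperature.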
Experiment [22] in a line: qHTS assay for cell viability of the p53RE-bla HCT-116 cell line (AID 743292). Further: on the % scale 0 is the no-effect control and ±100 the full control effect; nearly all actives have a fitted effect of over 55% in size. Put shortly: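 Quantitative high-throughput format: compounds in DMSO were pinned onto p53RE-bla HCT-116 cells (4,000/well) and incubated 16 h at 37 C. Total intracellular ATP, read by CellTiter-Glo luminescence, reflects viable cell number.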

Records with an inconclusive call do not appear. Activity calls are given as the source filed them. Unless noted, the call rests on the fitted dose curve; in most records, active means well fitted curve in the direction sought with a large enough effect; inconclusive means small, poorly fitted or top-dose-only effect, or another doubt; inactive means no such curve, though single readings can be large; an effect the other way counts as inactive or inconclusive.

Chain of Cytochrome P450 3A4 (Homo sapiens) (P08684 whole entry, looked up): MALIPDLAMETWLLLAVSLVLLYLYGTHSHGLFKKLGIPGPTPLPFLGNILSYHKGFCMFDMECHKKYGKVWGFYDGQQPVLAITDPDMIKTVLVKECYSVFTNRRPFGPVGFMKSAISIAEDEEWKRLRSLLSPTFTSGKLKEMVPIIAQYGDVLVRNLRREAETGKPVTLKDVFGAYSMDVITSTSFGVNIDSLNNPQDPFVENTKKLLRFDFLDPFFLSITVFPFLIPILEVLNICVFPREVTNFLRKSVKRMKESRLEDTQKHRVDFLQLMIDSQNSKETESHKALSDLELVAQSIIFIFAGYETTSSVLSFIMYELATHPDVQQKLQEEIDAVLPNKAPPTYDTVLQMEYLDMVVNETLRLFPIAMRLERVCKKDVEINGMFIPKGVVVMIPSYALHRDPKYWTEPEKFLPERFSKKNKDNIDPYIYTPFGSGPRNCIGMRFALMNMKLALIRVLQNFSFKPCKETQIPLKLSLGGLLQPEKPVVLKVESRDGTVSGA
Chain of Peroxisome proliferator-activated receptor gamma (Homo sapiens) (P37231 whole entry, looked up): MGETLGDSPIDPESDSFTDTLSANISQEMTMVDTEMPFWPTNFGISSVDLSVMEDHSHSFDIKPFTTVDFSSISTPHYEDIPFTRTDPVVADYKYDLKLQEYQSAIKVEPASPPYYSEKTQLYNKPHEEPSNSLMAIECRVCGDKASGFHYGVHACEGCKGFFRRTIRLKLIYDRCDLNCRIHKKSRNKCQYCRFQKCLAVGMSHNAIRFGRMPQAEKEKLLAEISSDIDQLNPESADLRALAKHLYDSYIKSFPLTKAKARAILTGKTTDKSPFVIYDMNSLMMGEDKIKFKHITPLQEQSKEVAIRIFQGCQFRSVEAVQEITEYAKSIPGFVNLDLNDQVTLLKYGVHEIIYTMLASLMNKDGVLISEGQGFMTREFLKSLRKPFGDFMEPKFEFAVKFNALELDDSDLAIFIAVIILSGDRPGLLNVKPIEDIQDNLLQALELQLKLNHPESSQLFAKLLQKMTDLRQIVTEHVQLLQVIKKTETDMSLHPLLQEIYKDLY
Chain of Peroxisome proliferator-activated receptor delta (Homo sapiens) (Q03181 whole entry, looked up): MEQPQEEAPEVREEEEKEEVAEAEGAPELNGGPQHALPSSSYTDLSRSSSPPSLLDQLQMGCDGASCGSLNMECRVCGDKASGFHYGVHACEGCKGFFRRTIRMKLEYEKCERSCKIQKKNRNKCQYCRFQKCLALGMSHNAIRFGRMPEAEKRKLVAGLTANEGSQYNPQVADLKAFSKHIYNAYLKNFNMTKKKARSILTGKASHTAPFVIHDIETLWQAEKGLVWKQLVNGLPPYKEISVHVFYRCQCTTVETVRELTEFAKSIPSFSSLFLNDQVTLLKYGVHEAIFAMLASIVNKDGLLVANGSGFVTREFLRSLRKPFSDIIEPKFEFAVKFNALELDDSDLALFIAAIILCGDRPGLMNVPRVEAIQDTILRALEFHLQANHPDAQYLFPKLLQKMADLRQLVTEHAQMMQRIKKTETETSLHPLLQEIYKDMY
Chain of Nuclear receptor ROR-gamma (Homo sapiens) (P51449 whole entry, looked up): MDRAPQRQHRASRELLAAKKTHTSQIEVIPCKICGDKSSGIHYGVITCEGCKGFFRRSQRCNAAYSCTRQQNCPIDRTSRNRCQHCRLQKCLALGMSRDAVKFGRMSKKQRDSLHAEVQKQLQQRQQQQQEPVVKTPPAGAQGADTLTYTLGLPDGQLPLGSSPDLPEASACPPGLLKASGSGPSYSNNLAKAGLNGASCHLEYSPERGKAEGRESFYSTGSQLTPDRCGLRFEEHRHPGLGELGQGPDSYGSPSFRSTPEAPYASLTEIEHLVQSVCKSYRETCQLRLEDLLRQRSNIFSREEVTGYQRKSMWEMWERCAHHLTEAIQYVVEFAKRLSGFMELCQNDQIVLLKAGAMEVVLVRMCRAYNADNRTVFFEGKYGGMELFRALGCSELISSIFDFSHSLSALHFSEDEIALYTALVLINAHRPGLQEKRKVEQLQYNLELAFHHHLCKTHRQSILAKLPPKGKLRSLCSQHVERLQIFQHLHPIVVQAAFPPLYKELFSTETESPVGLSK
Chain of Peroxisome proliferator-activated receptor alpha (Homo sapiens) (Q07869 whole entry, looked up): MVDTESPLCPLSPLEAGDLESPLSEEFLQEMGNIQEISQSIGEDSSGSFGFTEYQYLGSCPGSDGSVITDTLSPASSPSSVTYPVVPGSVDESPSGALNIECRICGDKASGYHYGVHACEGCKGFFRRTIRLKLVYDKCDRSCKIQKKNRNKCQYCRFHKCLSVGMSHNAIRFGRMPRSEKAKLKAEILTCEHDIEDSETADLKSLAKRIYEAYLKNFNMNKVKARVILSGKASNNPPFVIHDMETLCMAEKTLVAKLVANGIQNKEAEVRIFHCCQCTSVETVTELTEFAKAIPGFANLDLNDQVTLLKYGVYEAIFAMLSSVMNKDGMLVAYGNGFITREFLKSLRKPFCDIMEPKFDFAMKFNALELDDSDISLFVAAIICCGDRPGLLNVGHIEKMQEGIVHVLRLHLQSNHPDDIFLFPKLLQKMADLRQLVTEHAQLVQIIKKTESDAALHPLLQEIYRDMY
Chain of Voltage-gated inwardly rectifying potassium channel KCNH2 (Homo sapiens) (Q12809 whole entry, looked up): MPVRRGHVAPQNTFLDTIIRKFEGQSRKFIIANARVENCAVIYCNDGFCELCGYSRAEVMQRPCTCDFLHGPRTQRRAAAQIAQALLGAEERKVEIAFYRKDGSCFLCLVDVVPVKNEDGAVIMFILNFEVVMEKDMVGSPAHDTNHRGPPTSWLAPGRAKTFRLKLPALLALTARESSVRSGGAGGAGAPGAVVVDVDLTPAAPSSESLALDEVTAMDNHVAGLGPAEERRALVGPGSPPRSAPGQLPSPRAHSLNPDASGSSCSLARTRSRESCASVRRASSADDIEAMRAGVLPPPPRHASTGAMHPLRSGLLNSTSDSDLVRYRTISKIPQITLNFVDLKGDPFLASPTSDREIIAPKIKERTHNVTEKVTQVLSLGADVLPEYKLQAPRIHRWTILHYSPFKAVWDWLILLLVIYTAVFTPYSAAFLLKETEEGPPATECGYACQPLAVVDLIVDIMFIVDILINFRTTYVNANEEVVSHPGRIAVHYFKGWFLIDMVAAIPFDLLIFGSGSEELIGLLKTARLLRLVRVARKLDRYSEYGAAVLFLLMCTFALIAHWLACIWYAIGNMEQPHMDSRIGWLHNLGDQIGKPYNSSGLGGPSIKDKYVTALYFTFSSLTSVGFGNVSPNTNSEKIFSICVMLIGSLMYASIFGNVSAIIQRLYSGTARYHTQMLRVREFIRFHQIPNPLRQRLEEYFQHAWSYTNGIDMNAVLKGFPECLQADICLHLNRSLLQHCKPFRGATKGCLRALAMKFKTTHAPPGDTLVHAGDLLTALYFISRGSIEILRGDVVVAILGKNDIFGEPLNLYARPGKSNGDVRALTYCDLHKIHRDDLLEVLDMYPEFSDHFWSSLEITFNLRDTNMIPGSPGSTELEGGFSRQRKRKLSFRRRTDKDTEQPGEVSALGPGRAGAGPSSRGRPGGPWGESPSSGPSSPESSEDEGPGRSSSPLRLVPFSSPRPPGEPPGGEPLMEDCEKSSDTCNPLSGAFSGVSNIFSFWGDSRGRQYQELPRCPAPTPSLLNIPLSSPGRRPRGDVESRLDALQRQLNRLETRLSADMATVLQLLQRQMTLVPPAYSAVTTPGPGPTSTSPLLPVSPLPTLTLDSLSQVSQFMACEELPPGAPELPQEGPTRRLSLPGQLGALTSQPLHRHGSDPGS
Chain of Thyroid hormone receptor beta (Homo sapiens) (P10828 whole entry, looked up): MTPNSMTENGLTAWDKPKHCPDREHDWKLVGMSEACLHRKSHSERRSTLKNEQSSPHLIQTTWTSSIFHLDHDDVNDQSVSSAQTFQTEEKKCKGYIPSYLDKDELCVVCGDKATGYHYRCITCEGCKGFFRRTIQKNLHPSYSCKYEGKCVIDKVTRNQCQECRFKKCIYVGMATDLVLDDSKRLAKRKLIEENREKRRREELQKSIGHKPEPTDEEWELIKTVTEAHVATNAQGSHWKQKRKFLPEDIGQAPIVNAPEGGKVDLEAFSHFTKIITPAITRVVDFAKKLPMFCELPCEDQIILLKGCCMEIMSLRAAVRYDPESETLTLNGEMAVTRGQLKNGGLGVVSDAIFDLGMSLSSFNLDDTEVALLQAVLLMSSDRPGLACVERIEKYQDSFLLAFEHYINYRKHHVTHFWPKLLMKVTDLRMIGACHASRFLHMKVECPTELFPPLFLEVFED
Chain of Luciferin 4-monooxygenase (Photinus pyralis) (P08659 whole entry, looked up): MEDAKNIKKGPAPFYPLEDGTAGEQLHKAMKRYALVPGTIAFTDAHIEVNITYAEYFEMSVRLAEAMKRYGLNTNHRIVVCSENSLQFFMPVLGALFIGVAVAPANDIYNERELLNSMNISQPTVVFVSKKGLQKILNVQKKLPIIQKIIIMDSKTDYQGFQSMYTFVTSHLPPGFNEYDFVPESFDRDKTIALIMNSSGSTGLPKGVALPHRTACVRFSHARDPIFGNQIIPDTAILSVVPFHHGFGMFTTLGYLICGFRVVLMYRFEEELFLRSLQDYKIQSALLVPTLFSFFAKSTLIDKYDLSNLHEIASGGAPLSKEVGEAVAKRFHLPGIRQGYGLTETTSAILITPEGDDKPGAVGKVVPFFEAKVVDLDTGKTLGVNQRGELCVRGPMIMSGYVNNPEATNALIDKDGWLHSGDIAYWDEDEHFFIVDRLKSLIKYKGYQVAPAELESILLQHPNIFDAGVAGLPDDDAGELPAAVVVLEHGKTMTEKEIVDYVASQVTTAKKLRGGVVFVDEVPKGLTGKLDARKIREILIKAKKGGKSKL

Turning to `CC(C)CCCCOC(=O)c1ccccc1C(=O)OCCCCC(C)C`, the compound was classed as inactive in experiment [1].
Consider `O=C1c2c(O)ccc([N+](=O)[O-])c2C(=O)c2c([N+](=O)[O-])ccc(O)c21`, for which the Potency in experiment [2] is 7.94 µM (active). The Potency result in [3] is “inactive”. Also, in [1], the compound was classed as inactive.
In the case of `CC(CCl)OC(C)CCl` (centres undefined), the compound was called inactive in experiment [1]. For the same compound, in [4], the Potency result was “inactive”.
In the case of `Cc1ccccc1C`, in experiment [1], the compound was called inactive. In addition, in experiment [5], the Potency entry was “inactive”.
On to `c1c[nH]cn1`, for which the call in experiment [1] was inactive. The Potency entry in experiment [4] was “inactive”.
With `Cc1c(N)cccc1N`, the Potency result in experiment [3] and in experiment [4] was “inactive” each time. Further, the compound was called inactive in [1]. Besides, the Potency in experiment [6] and in experiment [7] was 37.6 µM (active) in each case.
In the case of `Cc1ccc(N)c([N+](=O)[O-])c1`, the outcome in experiment [1] was inactive. For the same compound, the Potency result in experiment [4] was “inactive”.
In the case of `[O-][N+](=Nc1ccccc1)c1ccccc1`, in experiment [1], the result was inactive. Further, the Potency entry in experiment [8], in experiment [10] and in [4] was “inactive” throughout. Besides, the results for the Potency in experiment [9] and in [11] were 12.8 µM (active) and 37.6 µM (active), respectively.
With `c1ccc2c(c1)ccc1ncccc12`, the Potency entry in experiment [3] and in [4] was “inactive” throughout. For the same compound, the compound was classed as inactive in experiment [1].
As for `CC(C)C(C(=O)OC(C#N)c1cccc(Oc2ccccc2)c1)c1ccc(Cl)cc1` (centres undefined), the result in [1] was inactive. Moreover, the max response in [12] is -0.258%; in experiment [18], 0.669% (inactive); in experiment [20], -14.8% (inactive); in experiment [21], -26.6% (inactive). For the same compound, the Potency result in experiment [13], in [14], in [5], in experiment [15], in [19] and in experiment [22] was “inactive” throughout. Besides, the activation in experiment [16] is 0.961% (inactive); in [17], 2.62% (inactive).
